PubChem BioAssay (NCATS)
“And” between values parts separate entries of the source, which are not always exact repeats. Equal entries are not always repeated. Records with an inconclusive call do not appear. Some structures have more than one record in an assay (separate samples or runs), and their calls can disagree. The source made the active and inactive calls. Calls follow the shape of the dose curve; as a rule, active = well fitted curve in the direction sought with a large enough effect; inconclusive = small, poorly fitted or top-dose-only effect, or another doubt; inactive = no such curve, though single readings can be large; an effect the other way counts as inactive or inconclusive.

Experiments:
[1] = Viability qHTS for spleen associated tyrosine kinase inhibitor (SYKi) naive MV4-11 cells (AID 1963823); also: nearly all actives have a fitted effect of over 40% in size
Method in brief: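 SYKi-naive MV4-11 AML cells, 500 per well, were exposed to library compounds for 72 hr at 37 C, 5% CO2. Viability was then read by CellTiter-Glo luminescence after 10 min at room temperature.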

[2] = Viability qHTS for spleen associated tyrosine kinase inhibitor (SYKi) drug resistant MV4-11 cells (AID 1963824); also: nearly all actives have a fitted effect of over 35% in size
Method in brief: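 CellTiter-Glo luminescence, read 10 min after reagent addition, reports viability after a 72 hr compound exposure. Cells are an MV4-11 line made resistant to SYK inhibition, seeded at 500 per well onto compound-containing plates.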

[3] = Cellular viability qHTS for adrenocortical cancer (ACC) cell line SW-13 (AID 1963989); details: SW-13 ACC cells viability, CellTiter-Glo, 48 h; activity (max response): stronger effect = lower value; also: nearly all actives have a fitted effect of over 65% in size;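 as to activity (max response): cells grown in serum-free medium with ITS supplement; % is scaled to controls: 0 for no effect and ±100 for the full control effect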
Method in brief: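 Compound titrations (up to 46 uM final, in DMSO) were applied to SW-13 cells for 48 h at 37C/5% CO2. Reading used CellTiter-Glo after 20 min at room temperature; fitted curves yielded IC50 and efficacy.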

[4] = Cellular viability qHTS for adrenocortical cancer (ACC) cell line NCI-H295R (AID 1963990); also: nearly all actives have a fitted effect of over 60% in size
Method in brief: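 Readout: CellTiter-Glo luminescence, 20 min RT. Exposure: 48 h, 37C/5% CO2. Cells: NCI-H295R, ITS-DMEM serum-free. Range: up to 46 uM. Analysis: 4PL fit, IC50 plus efficacy.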
Potency is read from the fitted curve at half-maximal effect.

NC12CC3CC(CC(C3)C1)C2
Potency [1]: inactive | Potency [2]: inactive | activity (max response) [3]: 13.7% (inactive) and -1.26% (inactive)

Cc1c(NC(C)C)c(=O)n(-c2ccccc2)n1C
Potency [1]: inactive | Potency [2]: inactive | activity (max response) [3]: 8.03% (inactive)

O=C(c1ccc(/C=C/c2n[nH]c3ccccc23)cc1)N1CCNCC1
Potency [1]: 0.058 µM (active) | Potency [2]: 0.206 µM (active) | activity (max response) [3]: -10.3% (inactive)

NNc1nnc(NN)c2ccccc12
Potency [1]: inactive | Potency [2]: inactive | activity (max response) [3]: -8.18% (inactive)

CCC(=O)O[C@]1(C(=O)CCl)[C@@H](C)C[C@H]2[C@@H]3CCC4=CC(=O)C=C[C@]4(C)[C@@]3(F)[C@@H](O)C[C@@]21C
Potency [1]: 4.73 µM (active) and 10.5 µM (active) | Potency [2]: 15 µM (active) and 14.8 µM (active) | activity (max response) [3]: -11.2% (inactive) and -16.8% (inactive)

CC1=C(C(=O)O)N2C(=O)[C@@H](NC(=O)[C@H](N)c3ccccc3)[C@H]2SC1
Potency [1]: inactive | Potency [2]: inactive | activity (max response) [3]: 10% (inactive)

CCn1c(N)c(C(=O)NC)c(=O)c2ccc(C#CC(C)(O)COC)nc21 (centres undefined)
Potency [1]: 4.17 µM (active) | Potency [2]: 4.11 µM (active) | activity (max response) [3]: 12.5% (inactive)

COc1c(C)c2c(c(O)c1C/C=C(\C)CCC(=O)O)C(=O)OC2
Potency [1]: 750 nM (active) and 1.32 µM (active) | Potency [2]: 473 nM (active) and 934 nM (active) | activity (max response) [3]: -49% (inactive)

CC(C(O)c1ccccc1)N(C)CCOC(c1ccccc1)c1ccccc1 (centres undefined)
Potency [1]: 9.2 µM (active) | Potency [2]: 8.2 µM (active) | Potency [3]: 20.6 µM (active)

CCC(=O)O[C@H]1[C@H](O[C@@H]2[C@@H](C)[C@H](O[C@H]3C[C@@](C)(OC)[C@@H](O)[C@H](C)O3)[C@@H](C)C(=O)O[C@H](CC)[C@@](C)(O)[C@H](O)[C@@H](C)C(=O)[C@H](C)C[C@@]2(C)O)O[C@H](C)C[C@@H]1N(C)C
Potency [1]: inactive | Potency [2]: inactive | activity (max response) [3]: 0.809% (inactive)

CN1CC(=O)N/C1=N/C(=O)Nc1cccc(Cl)c1
Potency [1]: inactive | Potency [2]: inactive | activity (max response) [3]: 2.23% (inactive)

COc1cc(C(=O)N2CCCCCCC2)cc(OC)c1OC
Potency [1]: inactive | Potency [2]: inactive | activity (max response) [3]: 6.12% (inactive)

NC(N)=NS(=O)(=O)c1ccc(N)cc1
Potency [1]: inactive | Potency [2]: inactive | activity (max response) [3]: 7.35% (inactive)

C/C(=N\NC(=O)c1cccc(S(=O)(=O)N2CCOCC2)c1)c1cc(Cl)ccc1O
Potency [1]: 0.525 µM (active) | Potency [2]: 0.742 µM (active) | Potency [3]: 8.91 µM (active)

COc1ccc(Cl)cc1C(=O)NCCc1ccc(S(=O)(=O)NC(=O)NC2CCCCC2)cc1
Potency [1]: inactive | Potency [2]: inactive | activity (max response) [3]: -4.38% (inactive)

N[C@@H](COP(=O)(O)O)C(=O)O
Potency [1]: inactive | Potency [2]: inactive | activity (max response) [3]: -3.07% (inactive)

NC(=NCCCCCCN=C(N)/N=C(\N)Nc1ccc(Cl)cc1)/N=C(\N)Nc1ccc(Cl)cc1
Potency [1]: 5.31 µM (active) and 1.84 µM (active) | Potency [2]: 2.99 µM (active) and 1.64 µM (active) | Potency [3]: 5.17 µM (active)

CC(=O)O[C@]1(C(C)=O)CC[C@H]2[C@@H]3C=C(C)C4=CC(=O)CC[C@]4(C)[C@H]3CC[C@@]21C
Potency [1]: inactive and 16.6 µM (active) | Potency [2]: 14.8 µM (active) | activity (max response) [3]: 8.88% (inactive) and -22.2% (inactive)

C[C@]12C=CC(=O)C=C1CC[C@H]1[C@@H]3C[C@@H](O)[C@](O)(C(=O)CO)[C@@]3(C)C[C@H](O)[C@@]12F
Potency [1]: inactive | Potency [2]: inactive | activity (max response) [3]: 4.79% (inactive)

CCN1/C(=C/C(C)=O)Sc2ccc(OC)cc21
Potency [1]: 9.2 µM (active) | Potency [2]: 8.2 µM (active) | activity (max response) [3]: 3.06% (inactive)

CCN(CC)CCOC(=O)C1(C2CCCCC2)CCCCC1
Potency [1]: inactive | Potency [2]: inactive | activity (max response) [3]: -12.2% (inactive)

NC(=O)c1cccc2c(NC(CN3CCC3)c3ccc(Cl)c(C(F)(F)F)c3)ncnc12 (centres undefined)
Potency [1]: 1.48 µM (active) | Potency [2]: 2.35 µM (active) | Potency [3]: 14.1 µM (active)

COc1cc(C(=S)N2CCOCC2)ccc1O
Potency [1]: inactive | Potency [2]: inactive | activity (max response) [3]: -19.3% (inactive)

CCOc1ccc(Cc2cc([C@@H]3O[C@H](CO)[C@@H](O)[C@H](O)[C@H]3O)ccc2Cl)cc1
Potency [1]: inactive | Potency [2]: 18.6 µM (active) | activity (max response) [3]: -2.91% (inactive)

CCCCC(CC)COC(=O)/C=C/c1ccc(OC)cc1 (centres undefined)
Potency [1]: inactive | Potency [2]: inactive | activity (max response) [3]: 1.77% (inactive)

C[C@@H]1CN(CC(=O)Nc2ccc3c(c2)Cc2cccc(-c4cc(=O)cc(N5CCOCC5)o4)c2S3)C[C@H](C)O1
Potency [1]: 8.33 µM (active) | Potency [2]: 4.68 µM (active) | Potency [3]: 28.2 µM (active)

COCc1c(-c2ccc(NC(=O)Nc3cc(C(F)(F)F)ccc3F)c(F)c2)c2c(N)ncnn2c1CN1CCOCC1
Potency [1]: 0.0105 µM (active) | Potency [2]: 0.0164 µM (active) | activity (max response) [3]: -5.64% (inactive)

CCN1CCc2nc(N)oc2CC1
Potency [1]: inactive | Potency [2]: inactive | activity (max response) [3]: 7.47% (inactive)

Cc1cc(C(=O)Nc2cc(Nc3ccc4c(/C=C/c5ccccn5)n[nH]c4c3)ccc2F)n(C)n1
Potency [1]: 9.2 µM (active) and 5.25 µM (active) | Potency [2]: 9.2 µM (active) and 5.25 µM (active) | Potency [3]: 22.4 µM (active)

Cc1cc(N2CCOCC2)ccc1Nc1nc(NC2CCCCC2)c2[nH]cnc2n1
Potency [1]: 0.833 µM (active) | Potency [2]: 0.461 µM (active) | Potency [3]: 25.1 µM (active)

N[C@@H](Cc1ccc(O)cc1)C(=O)O
viability (% of control) [1]: 88.5% [at 9.25 µM] (inactive) | viability, % of control [2]: 81.6% [at 9.25 µM] (inactive) | activity (max response) [3]: 7.19% (inactive)

Cn1ncc(Cl)c1-c1cc(C(=O)N[C@H](CN)Cc2ccc(F)c(F)c2)sc1Cl
Potency [1]: 9.2 µM (active) and 5.9 µM (active) | Potency [2]: 11.6 µM (active) and 4.68 µM (active) | Potency [3]: 8.91 µM (active)

CN(C)CCCOC1(Cc2ccccc2)CCCCCC1
Potency [1]: inactive | Potency [2]: inactive | activity (max response) [3]: 2.61% (inactive)

CCOC(=N)c1nc2ccc3ncnc(Nc4cc(F)c(F)cc4Cl)c3c2s1
Potency [1]: 7.42 µM (active) | Potency [2]: 7.42 µM (active) | activity (max response) [3]: -16.7% (inactive)

C#Cc1cccc(Nc2ncnc3cc(OCCOC)c(OCCO)cc23)c1
Potency [1]: 1.48 µM (active) | Potency [2]: 2.63 µM (active) | Potency [3]: 6.31 µM (active)

Cc1cnc(NC(=O)c2cc(Oc3cnc(C(=O)N(C)C)nc3)c3cc(C)oc3c2)cn1
Potency [1]: inactive | Potency [2]: inactive | activity (max response) [3]: -13.9% (inactive)

CCCNC(=O)[C@H]1O[C@@H]1C(=O)N[C@H](C(=O)N1CCC[C@H]1C(=O)OC)C(C)CC (some centres undefined)
Potency [1]: 1.66 µM (active) | Potency [2]: 0.934 µM (active) | Potency [3]: 10 µM (active)

CC(C)C[C@@H](N)C(=O)O
Potency [1]: inactive | Potency [2]: inactive | activity (max response) [3]: 8.35% (inactive)

C=C1c2cccc(O)c2C(O)=C2C(=O)[C@]3(O)C(O)=C(C(N)=O)C(=O)[C@@H](N(C)C)[C@@H]3[C@@H](O)[C@H]12
Potency [1]: inactive | Potency [2]: inactive | activity (max response) [3]: 3.29% (inactive)

C#C[C@]1(O)CC[C@H]2[C@@H]3CCC4=Cc5oncc5C[C@]4(C)[C@H]3CC[C@@]21C
Potency [1]: 15 µM (active) | Potency [2]: 8.41 µM (active) | activity (max response) [3]: 0.351% (inactive)

CCCCCOc1ccccc1/C(=C\SC)n1ccnc1
Potency [1]: 11.9 µM (active) | Potency [2]: 18.8 µM (active) | Potency [3]: 23.1 µM (active)

NCC[C@H](O)C(=O)N[C@@H]1C[C@H](N)[C@@H](O[C@H]2O[C@H](CN)[C@@H](O)[C@H](O)[C@@H]2O)[C@H](O)[C@@H]1O[C@H]1O[C@H](CO)[C@@H](O)[C@H](N)[C@@H]1O
viability (% of control) [1]: 113% [at 0.588 µM] (inactive) | viability, % of control [2]: 95% [at 0.588 µM] (inactive) | activity (max response) [3]: 11.7% (inactive)

CCC1=C[C@@H]2CN(C1)Cc1c([nH]c3ccccc13)[C@@](C(=O)OC)(c1cc3c(cc1OC)N(C)[C@H]1[C@@](O)(C(=O)OC)[C@H](OC(C)=O)[C@]4(CC)C=CCN5CC[C@]31[C@@H]54)C2
Potency [1]: 8.4 nM (active) and 91 nM (active) | Potency [2]: 7.5 nM (active) and 64.5 nM (active) | Potency [3]: 0.143 µM (active) | activity (max response) [3]: -91.8% (inactive) | Potency [4]: 20.6 nM (active) and 2.54 µM (active)

Nc1c2c(nc3c1CCC3)CCCC2
Potency [1]: inactive | Potency [2]: inactive | activity (max response) [3]: -9.88% (inactive)

NC(=O)N/N=C/c1ccc([N+](=O)[O-])o1
Potency [1]: 27.3 µM (active) and inactive | Potency [2]: 21.7 µM (active) | Potency [3]: 35.5 µM (active) | activity (max response) [3]: 4.16% (inactive) | Potency [4]: 8.91 µM (active)

CC(C)C[C@H](CO)Nc1nc(S[C@@H](C)c2ccccc2)nc2nc(N)sc12
Potency [1]: 14.6 µM (active) | Potency [2]: 6.61 µM (active) | Potency [3]: 31.6 µM (active)

CC1=C(CC(=O)O)c2cc(F)ccc2/C1=C\c1ccc(S(C)=O)cc1 (centres undefined)
Potency [1]: inactive | Potency [2]: inactive | activity (max response) [3]: 1.22% (inactive)

CC(=O)OC[C@H]1O[C@@](COC(C)=O)(O[C@H]2O[C@H](COC(C)=O)[C@@H](OC(C)=O)[C@H](OC(C)=O)[C@H]2OC(C)=O)[C@@H](OC(C)=O)[C@@H]1OC(C)=O
Potency [1]: inactive | Potency [2]: inactive | activity (max response) [3]: 1.89% (inactive)

CC1=C(c2ccc(O)cc2)[C@H](c2ccc(OCCN3CCCCC3)cc2)Oc2cc(O)ccc21
Potency [1]: 8.33 µM (active) | Potency [2]: 8.33 µM (active) | activity (max response) [3]: -12% (inactive)

O=C(CCc1ccc(O)cc1)c1c(O)cc(O)cc1O[C@@H]1O[C@H](CO)[C@@H](O)[C@H](O)[C@H]1O
Potency [1]: inactive | Potency [2]: inactive | activity (max response) [3]: 0.618% (inactive) | Potency [4]: inactive

COC1CCC(N2C(=O)CNc3ncc(-c4ccc(C(C)(C)O)nc4)nc32)CC1 (centres undefined)
Potency [1]: 5.25 µM (active) | Potency [2]: 4.17 µM (active) | Potency [3]: 15.8 µM (active)

CC1(C)OCCn2c1nc1c(N3CCOCC3)nc(-c3cnc(N)nc3)nc12
Potency [1]: 1.32 µM (active) | Potency [2]: 2.95 µM (active) | activity (max response) [3]: -17.2% (inactive)

COc1cc2c(cc1OC)C(=O)CC2
Potency [1]: inactive | Potency [2]: inactive | activity (max response) [3]: 12.7% (inactive)
